Source: PubChem BioAssay AID1851 (National Center for Advancing Translational Sciences (NCATS), 2009)
Where “and” joins values, the source holds several entries; their conditions need not be identical. Equal values may be shown once. Among all 16,000 compounds or so, about 5,700 (36%) were called active. Roughly 24% stayed inconclusive and do not appear here. Calls come from the whole dose curve; as a rule, active = well fitted curve in the direction sought with a large enough effect; inconclusive = small, poorly fitted or top-dose-only effect, or effect the other way; inactive = no such curve, though single readings can be large or run the other way. This is one part of the list.

These compounds were tested against Cytochrome P450 1A2 (Homo sapiens) (UniProt P05177) (assay: Cytochrome panel assay with activity outcomes). Details: recombinant CYP, pro-luciferin dealkylation, luminescence, p450-cyp1a2; series mostly up to 57.1 µM; activity, negative = inhibition: at the top concentration.
Sequence of Cytochrome P450 1A2 (Homo sapiens) (P05177 whole entry, looked up): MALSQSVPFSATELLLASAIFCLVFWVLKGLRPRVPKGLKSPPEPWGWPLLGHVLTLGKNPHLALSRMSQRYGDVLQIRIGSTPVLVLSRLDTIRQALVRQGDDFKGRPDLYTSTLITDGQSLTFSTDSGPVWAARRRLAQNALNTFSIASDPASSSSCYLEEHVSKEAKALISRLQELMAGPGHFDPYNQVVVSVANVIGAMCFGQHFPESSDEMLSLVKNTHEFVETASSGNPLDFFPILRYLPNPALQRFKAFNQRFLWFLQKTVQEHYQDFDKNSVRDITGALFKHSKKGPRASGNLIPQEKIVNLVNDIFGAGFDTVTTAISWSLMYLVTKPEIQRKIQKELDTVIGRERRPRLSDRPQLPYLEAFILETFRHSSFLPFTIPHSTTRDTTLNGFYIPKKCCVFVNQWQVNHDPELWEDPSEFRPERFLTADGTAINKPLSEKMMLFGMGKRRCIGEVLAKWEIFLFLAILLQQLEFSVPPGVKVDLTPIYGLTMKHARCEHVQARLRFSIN
% is set by controls: 0 for no effect and ±100 for the full control effect.

Row | Compound | activity, negative = inhibition | AC50
1 | CC(C)[C@@]1(NC(=O)[C@@H]2C[C@H]3c4cccc5[nH]cc(c45)C[C@@H]3N(C)C2)O[C@@]2(O)[C@H]3CCCN3C(=O)[C@H](Cc3ccccc3)N2C1=O | -4.49% (inactive) | 
2 | c1csc(CN2CC3(CCNCC3)C2)n1 | 12.5% (inactive) | 
3 | CCOP(=O)(OCC)C(NC(C)=O)C(Cl)(Cl)Cl (stereo not drawn) | 1.98% (inactive) | 
4 | Nc1nc(N)c(N=Nc2ccc([As](=O)(O)O)cc2)c(=O)[nH]1 | -14.9% [at 2.29 µM] (inactive) | 
5 | O=C(O)[C@H]1[O][Sb][O][C@@H](C(=O)O)C1O (stereo partly drawn) | -15% [at 2.29 µM] (inactive) | 
6 | CCOc1ccc2c(c1)C(C)=CC(C)(C)N2 |  | 5.01 µM (active)
7 | C=C(C)c1ccccc1 (tested in a mixture with another compound) | -19.6% [at 2.29 µM] (inactive) | 
8 | COC(=O)[C@H]1C(=O)c2ccccc2O[C@@](C(=O)OC)(c2ccccc2)[C@@H]1c1ccccc1 | 6.39% [at 11.4 µM] (inactive) | 
9 | CC1(C)[C@@H]2CC[C@]1(C)CN(CCC[N+](C)(C)C)C2 | -6.81% [at 2.29 µM] (inactive) | 
10 | CN1CC[C@@]2(CCCN(C(=O)c3ccco3)C2)C1 | 7.97% (inactive) | 
11 | C[C@@]12CC[C@H]3[C@@H](CC=C4C[C@H](OS(=O)(=O)O)CC[C@]43C)[C@H]1CCC2=O | -3.53% (inactive) | 
12 | CCC(=O)O[C@@](Cc1ccccc1)(c1ccccc1)[C@@H](C)CN(C)C | -8.18% [at 25.6 µM] (inactive) | 
13 | [N-]=[N+]=CC(=O)CC[C@H](N)C(=O)O | -10.9% [at 11.4 µM] (inactive) | 
14 | COCCNC(=S)NC1CC2CCCC(C1)N2Cc1cccs1 (stereo not drawn) | 0.311% (inactive) | 
15 | C/C(=N\OC(=O)NC(C)C)c1sc(-c2ccc(Cl)cc2)nc1C |  | 1.12 µM (active)
16 | C[C@@]12CC[C@H]3[C@@H](CCC4=CC(=O)CC[C@]43C)[C@H]1CC[C@H]2C(=O)CO | -5.66% [at 25.6 µM] (inactive) | 
17 | CC[C@H]1CN2CCc3cc(OC)c(OC)cc3[C@H]2C[C@@H]1C[C@H]1NCCc2c1[nH]c1ccc(O)cc21 | -7.35% [at 11.4 µM] (inactive) | 
18 | COc1ccc2c(c1)CCC1[C@@H]2CCC2(C)[C@@H](NCCCCCCN3C(=O)C=CC3=O)CC[C@@H]12 (stereo partly drawn) | -3.16% (inactive) | 
19 | COc1cc(C[C@H](C)N)c(OC)cc1I |  | 6.31 µM (active) and 12.6 µM (active)
20 | c1ccc(CCN2CCOCC2)nc1 | -3% [at 2.29 µM] (inactive) | 
21 | O=C(c1ccncc1)N1CCC2(CC1)CN(Cc1ccccc1)C2 | -16.4% (inactive) | 
22 | C[C@@H]1[C@@H]2Cc3ccc(O)cc3[C@@]1(C)CCN2CC1CC1 | -14.6% (inactive) | 
23 | CC1=C(O)C(=O)[C@H]2O[C@@H]2C1=O | -9.2% (inactive) | 
24 | N=C(N)SCc1ccc(Cl)c2ccccc12 (tested in a mixture with another compound) |  | 251 nM (active) and 158 nM (active)
25 | C=CCN1C[C@@H](C)N([C@H](c2ccc(C(=O)N(CC)CC)cc2)c2cccc(OC)c2)C[C@H]1C | -7.59% (inactive) | 
26 | C=C(C)[C@H]1CC[C@]2(C(=O)O)CC[C@]3(C)[C@@H](CC[C@H]4[C@@]5(C)CC[C@@H](O)C(C)(C)[C@@H]5CC[C@@]43C)[C@H]12 | 10.2% [at 25.6 µM] (inactive) | 
27 | CC(C)CN1CCC2(CC1)CCN(C(=O)Oc1ccccc1)CC2 | 14.7% (inactive) | 

Row | Compound | activity, negative = inhibition | AC50
28 | C[C@@]12CC(=O)[C@H]3[C@@H](CCC4=CC(=O)CC[C@]43C)[C@H]1CCC2=O | 3.26% [at 25.6 µM] (inactive) | 
29 | O=C(c1ccccc1F)c1cn(Cc2ccccc2)c2ccccc12 |  | 7.08 µM (active)
30 | c1ccc(N2CC[C@@]3(CCCNC3)C2)nc1 | 3.64% (inactive) | 
31 | CC[C@@]1(O)C(=O)OCc2c1cc1n(c2=O)Cc2cc3ccccc3nc2-1 |  | 2.51 µM (active)
32 | CCNC(=S)NC1CC2CCCC(C1)N2Cc1ccco1 (stereo not drawn) | 0.456% (inactive) | 
33 | CC(=O)[C@@H]1CC[C@@H]2[C@@H]3CC=C4C[C@H](OS(=O)(=O)O)CC[C@@]4(C)[C@H]3CC[C@]21C | -7.33% (inactive) | 
34 | COc1ccc2c(c1OC)CN1CCc3cc4c(cc3[C@H]1C2)OCO4 |  | 1.58 µM (active)
35 | CCCCn1c(N)c(C(=O)NCc2cccs2)c2nc3ccccc3nc21 |  | 2.82 µM (active)
36 | NC(=NCCc1ccc(I)cc1)SCCCc1cnc[nH]1 |  | 15.8 µM (active)
37 | CCCC[N+]12CCC(CC1)C(C(=O)c1cccs1)C2 (stereo not drawn) | 1.98% (inactive) | 
38 | CCCN1CCc2cc(O)cc3c2[C@H]1Cc1ccc(O)c(O)c1-3 |  | 12.6 µM (active)
39 | C[C@H](c1ccccc1)N1CCN([C@@H](C)c2ccccc2)CC1 | -16% [at 2.29 µM] (inactive) | 
40 | CCN1CCC2(CC1)NC(CO)(CO)CO2 | 2.62% (inactive) | 
41 | O=C(O)[C@@H]1[C@H](C(=O)O)[C@]2(Cl)C(Cl)=C(Cl)[C@@]1(Cl)C2(Cl)Cl | -14.5% [at 11.4 µM] (inactive) | 
42 | CCOC(=O)Cn1cc(C(=O)c2ccccc2F)c2ccccc21 |  | 3.55 µM (active)
43 | N[C@@H]1C[C@H]1c1ccccc1 |  | 15.8 µM (active)
44 | C[C@H](Br)C(=O)c1ccc2cc(Br)c3ccccc3c2c1 |  | 0.158 µM (active)
45 | COc1cccc2c1[C@H](CO)N1[C@H](C#N)[C@@H]3C[C@H](C(=O)O)[C@@H]([C@@H]1C2)N3C | -21% [at 2.29 µM] (inactive) | 
46 | C[C@@]12CC[C@@H]3[C@H](CCC4=CC(=O)CC[C@]43C)[C@@H]1CC[C@@H]2C(=O)Cn1cnc2c(=S)nc[nH]c21 | -15.8% [at 11.4 µM] (inactive) | 
47 | CC(C)(C)CC(=O)NC(=S)Nc1ccccc1C(F)(F)F |  | 11.2 µM (active)
48 | Cc1noc(C)c1C(=O)N1CCC2(CCCN(CC(C)C)C2)CC1 | -17.1% (inactive) | 
49 | N#Cc1ccc(CN2CCCC3(CCN(C(=O)Oc4ccccc4)CC3)C2)cc1 | -6.6% (inactive) | 
50 | O=C(O)[C@H]1CCN1 | 0.0533% (inactive) | 
51 | C[C@H](Br)C(=O)N[C@H](CO)C(=O)O | -13.1% [at 11.4 µM] (inactive) | 
52 | Cc1cccc([C@H](C)c2cnc[nH]2)c1C |  | 0.158 µM (active)
53 | N[C@H](C(=O)O)c1cc(=O)[nH]o1 | 4.36% (inactive) | 
